Results reported in PubChem BioAssay (NCI).
Compounds without any hit were thinned out: in the full panel of roughly 79,000, 15% have a hit. No stated cut-off is given here; in the data, active means growth inhibition above about 70%; inactive means the rest.

What was measured:
[1] = NCI Yeast Anticancer Drug Screen. Data for the rad50 strain (AID 155);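 further: 0% = growth of vehicle-only cultures of the same strain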; conditions: S. cerevisiae rad50 strain growth inhibition; at 50.0 µM; stronger effect = higher value
Summary of the method: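 Relative growth inhibition (compound vs vehicle) was measured in yeast with a defined repair-gene alteration.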

[2] = NCI Yeast Anticancer Drug Screen. Data for the mec2-1 strain (AID 157); conditions: S. cerevisiae mec2-1 strain, at 50.0 µM, stronger effect = higher value
Summary of the method: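 Growth inhibition is read against vehicle-treated controls after compound exposure of the mec2-1 yeast strain, which is defective in DNA damage repair or cell cycle control.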

[3] = NCI Yeast Anticancer Drug Screen. Data for the sgs1 mgt1 strain (AID 161);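 further: 0% = growth of cultures given vehicle only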; conditions: S. cerevisiae sgs1 mgt1 strain, at 50.0 µM, stronger effect = higher value
Summary of the method: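 Yeast cells carrying a defined DNA-repair defect were exposed to test compounds. Growth inhibition was measured relative to vehicle-treated controls.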

[4] = NCI Yeast Anticancer Drug Screen. Data for the cln2 rad14 strain (AID 165);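 further: 0% = growth equal to vehicle treated cultures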; conditions: S. cerevisiae cln2 rad14 strain, at 50.0 µM, stronger effect = higher value
Summary of the method: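 Growth inhibition, relative to vehicle-treated controls, is the read-out. The test organism is a yeast strain with defined genetic alterations, cln2 rad14.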

[5] = NCI Yeast Anticancer Drug Screen. Data for the bub3 strain (AID 167); conditions: S. cerevisiae bub3 mutant strain, at 50.0 µM, stronger effect = higher value
Summary of the method: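 Screening used yeast with an engineered genetic alteration affecting cell cycle control. Compound-exposed cultures were compared with vehicle cultures, and reduced growth was taken as inhibition.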

[6] = NCI Yeast Anticancer Drug Screen. Data for the mlh1 rad18 strain (AID 175); conditions: S. cerevisiae mlh1 rad18 strain growth inhibition; at 50.0 µM; stronger effect = higher value
Summary of the method: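 Cells of a genetically altered yeast strain, deficient in DNA damage repair, were treated with compound. Their growth was then compared with that of vehicle-treated cultures to give inhibition.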

Measured: growth inhibition

O=c1[nH]c2cc(Cl)ccc2nc1/C=C(\O)c1ccc2ccccc2c1
inactive: [1] 27.2% | [2] -5.2% | [3] -6.3% | [4] -3.85% | [5] -16.6% | [6] 25.4%

COc1ccc(NS(=O)(=O)c2ccc(NC(=O)NCCCl)cc2)nn1
inactive: [1] 13% | [2] -0.2% | [3] -9.85% | [4] 8.95% | [5] 2.55% | [6] 5.85%

O=C1N(Cl)C2C(N1Cl)N(Cl)C(=O)N2Cl (stereo unspecified)
inactive: [1] 5.35% | [2] -9.55% | [3] -18.4% | [4] -2.9% | [5] 2.95% | [6] -12.6%

CCCc1nc2ccc(C)cc2[nH]1
inactive: [1] 8.4% | [2] -9% | [3] -18.2% | [4] -11.3% | [5] -1.5% | [6] 7.9%

C/C(=N\Nc1ccc([N+](=O)[O-])cn1)c1ccccn1
inactive: [1] 31.2% | [2] -10.2% | [3] 25.4% | [4] 5.6% | [5] 12.2% | [6] -1.3%

O=C(O)C(c1ccccc1)C(O)C1CCCC1 (stereo unspecified)
inactive: [1] -2.9% | [2] -11.1% | [3] 1.05% | [4] -10.8% | [5] -7.3% | [6] -4.45%

CC(C)[C@@H]1CC[C@@H](C)C[C@H]1OC(=O)/C=C1\C(C(=O)O[C@@H]2C[C@H](C)CC[C@H]2C(C)C)[C@H]2C=C[C@@H]1O2 (stereo partly specified)
inactive: [1] -6.15% | [2] -13.6% | [3] -9.35% | [4] -25.1% | [5] -27.1% | [6] 6.5%

COC(=O)C1N=CSCC1(C)O (stereo unspecified)
inactive: [1] -4.8% | [2] 15.3% | [3] -25.9% | [4] 12.5% | [5] -2.45% | [6] -16.4%

CCCC(=O)Oc1ccc(C(C)(C)C)cc1
inactive: [1] 38.7% | [2] 6.75% | [3] 15.2% | [4] 10.8% | [5] 20.4% | [6] 5.5%

CCC(CC(C)C)C(=O)OCCBr (stereo unspecified)
inactive: [1] 17.9% | [2] 15.2% | [3] 20.6% | [4] -12.8% | [5] 45.5% | [6] 14.4%

CCOC(=O)C(=CNC(=S)c1cccnc1)C(=O)OCC
inactive: [1] -23.9% | [2] -37.7% | [3] -20.9% | [4] -7.75% | [5] -10% | [6] -1.5%

Cc1ccc(NC(=S)/N=C/c2c(O)[nH]c(=O)[nH]c2=O)c(C)c1
inactive: [1] -9.4% | [2] -20.4% | [3] -15.8% | [4] -4.85% | [5] -24.5% | [6] 2.05%

CN(C)c1ccc(C2NC(c3ccccc3)c3c(ccc4ccccc34)O2)cc1 (stereo unspecified)
inactive: [1] 8.5% | [2] 2.45% | [3] -12.7% | [4] -22.8% | [5] 2.5% | [6] 0.95%

COc1ccc(OC)c(NC(=O)Oc2cc(C)c(Cl)c(C)c2)c1
inactive: [1] 5.85% | [2] -1.85% | [3] 7.1% | [4] 8.25% | [5] 9.1% | [6] 6.35%

CC1OC(c2ccc3c(c2O)C(=O)C2=C(C3=O)C3(O)C(=O)CC(C)(O)CC3(O)C=C2)CC(O)C1O (stereo unspecified)
inactive: [1] -19.2% | [2] -23.1% | [3] -19.4% | [4] -8.1% | [5] -21.8% | [6] -5.5%

Cc1ccc(CN(C)C)c(C(O)c2ccccc2)c1 (stereo unspecified)
inactive: [1] 14.9% | [2] -0.75% | [3] -0.1% | [4] 11.1% | [5] 6.6% | [6] -2.45%

OC(CCCCCCCCC(O)CN1CCCCC1)CN1CCCCC1 (stereo unspecified)
inactive: [1] 3.3% | [2] 25.6% | [3] 5.45% | [4] 11% | [5] 20.6% | [6] 15.1%

O=C(C[n+]1cc(Br)cc(Br)c1)c1ccc(Br)cc1
inactive: [1] -16.9% | [2] -0.15% | [3] -0.05% | [4] -0.9% | [5] -4.95% | [6] 37.9%

O=C(CCOP(=O)(NCCCl)NCCCl)c1ccccc1
inactive: [1] 5.2% | [2] -14.8% | [3] 0.25% | [4] 7.25% | [5] -11.7% | [6] 24%

Cc1cc(N(CCC#N)CCC#N)ccc1/C=C(\NC(=O)/C=C/c1ccccc1)C(=O)Nc1ccccc1Cl
inactive: [1] 32.3% | [2] 13.8% | [3] 42.1% | [4] 9.7% | [5] 1.2% | [6] 14.9%

COc1cccc(N2CCN(CC(O)COc3ccc(N)cc3)CC2)c1 (stereo unspecified)
inactive: [1] 36.1% | [2] 25.1% | [3] 31.9% | [4] 30.6% | [5] 25.1% | [6] 44%

CCCCNC(=O)OCc1cnc(C)n1Cc1ccccc1
inactive: [1] 2.8% | [2] -0.3% | [3] 6% | [4] 4.95% | [5] 4.1% | [6] 10.2%

COc1ccc(Nc2ccnc(N)n2)cc1
inactive: [1] 5.15% | [2] -27.4% | [3] 1.25% | [4] -0.35% | [5] 14.2% | [6] -13.2%

OCCC(CO)Cc1ccc2c(c1)OCO2 (stereo unspecified)
inactive: [1] -26.7% | [2] 2.75% | [3] 9.3% | [4] 10.4% | [5] -14.2% | [6] -36.3%

CC(NC(=O)C(CC(=O)OCc1ccccc1)NC(=O)OCc1ccccc1)c1ccccc1 (stereo unspecified)
inactive: [1] 9.5% | [2] -20.5% | [3] 9.15% | [4] -21.6% | [5] -17.4% | [6] -1.3%

CNc1ccc(Br)cc1[N+](=O)[O-]
inactive: [1] -22.2% | [2] -22.7% | [3] -12.9% | [4] -0.2% | [5] -26.7% | [6] -15.4%

CCN(CC)c1nc(=O)c(C(=O)C(C)(C)C)c(C(C)(C)C)o1
inactive: [1] -14.9% | [2] -39% | [3] -34.1% | [4] -11.8% | [5] -9.15% | [6] -17.1%

O=C(c1ccc2ccccc2c1)C(Cl)C(Cl)c1ccccc1 (stereo unspecified)
inactive: [1] -13.2% | [2] 10.8% | [3] -1.55% | [4] -15.8% | [5] 53.1% | [6] -6.15%

COc1cc2cccc(N=Cc3ccccc3Cl)c2cc1OC
inactive: [1] -8.7% | [2] -7.4% | [3] -11.3% | [4] 27.9% | [5] 8.55% | [6] -3.8%

CCCCCCCCCCCCCCCCN (tested in a mixture with another compound)
inactive: [1] 29.9% | [2] -11.1% | [3] 7.9% | [4] -24.1% | [5] 26.5% | [6] 17.4%

O=c1[nH]cnc2c(COCCO)c[nH]c12
inactive: [1] -18.6% | [2] 2.8% | [3] -19.5% | [4] -3.95% | [5] -34.3% | [6] -20.9%

CO[C@@H]1[C@@H](O)c2ccccc2N1C(C)=O
inactive: [1] 13.4% | [2] 1.9% | [3] -4% | [4] 8.15% | [5] 3.25% | [6] 20.1%

C=C(C)Cc1cc(C(CC)C(CC)c2ccc(O)c(CC(=C)C)c2)ccc1O (stereo unspecified)
inactive: [1] 18.6% | [2] 20.4% | [3] 47.2% | [4] 34.3% | [5] 6.25% | [6] 46%

COC(=O)C1C(C(=O)OC)C2(C)C(=O)C1(C)C(c1ccccc1)=C2c1ccccc1 (stereo unspecified)
inactive: [1] -0.7% | [2] 2.55% | [3] -5.4% | [4] -12.3% | [5] 1.15% | [6] 5.15%

C/C=C(\c1ccccc1)N1CCOCC1
inactive: [1] 17.9% | [2] -9.15% | [3] -8.6% | [4] -37.5% | [5] 7.1% | [6] 5.25%

O=C(O)c1cc(-c2ccccc2)nc2c(Cl)cc(Cl)cc12
inactive: [1] -12.9% | [2] -28.8% | [3] -1.85% | [4] 9.8% | [5] -16.4% | [6] -3.6%

CC1=CC[C@@H](Br)C(C)(C)[C@]12CC[C@]1(C)O[C@@H]1C2
inactive: [1] 3.15% | [2] -33.6% | [3] -12.6% | [4] 2.55% | [5] -23.6% | [6] -13.6%

O=c1ccn2cnc3c(ncn3C3OC(CO)C(O)C3O)c2n1 (stereo unspecified)
inactive: [1] 4.8% | [2] 9% | [3] 10.2% | [4] 7.2% | [5] -10.9% | [6] 9.85%

O=C(c1ccccc1)C1C(C(=O)c2ccccc2)C1c1ccccc1 (stereo unspecified)
inactive: [1] -11.3% | [2] -4.45% | [3] 21.3% | [4] 3.4% | [5] 31.3% | [6] -16.1%

O=C(O)c1ccc(O)cc1O
inactive: [1] 12.8% | [2] 18.6% | [3] -25.2% | [4] -29.4% | [5] -4.65% | [6] -2.5%

BrC12c3ccccc3C(Br)(c3ccccc31)c1ccccc12
inactive: [1] 5.95% | [2] 5.6% | [3] -3.15% | [4] -7.4% | [5] -5.3% | [6] 6.2%
